This is an account of results in paper PMC12136788.

B1: chr1:39494447:39494448:+_ENSG00000168653_ENST00000372967|hu_mus|hu_hu_hu_mus_False|68_88 (ssRNA)
RNA: GGGAGUUCUACAGUCCGACGAUCGCACCGAGCGGCGUUCUUAUAGGGCUGUUCACCGCUUAGGAACGUCAACCAUCGGUCCAGGCUGAUGCCCAGCUUUUUCUGUAUGUCAAGGAAAGGCAUGGCUCUGCAGUGCCCUUGUCACAACAGAGGAUUGAGCAUCA
B2: chr14:76904540:76904541:+_ENSMUSG00000022010_ENSMUST00000022587|mus_hu|motif|central (ssRNA)
RNA: GGGAGUUCUACAGUCCGACGAUCAAAGAAAUUGAAAAAUGUCUCAGUUGGUAAACUCCUAGAUCCAUCGCCACUGGUCGGCACCAUUGGGAUUUCAUGCAAUUGCAGCCAAAAACACCCUCGUGGAAAAAAAGAGGGAACACCCAACAGAGGAUUGAGCAUCA
B3: chr10:1038518:1038519:+_ENSG00000107937_ENST00000545048|hu_hu|hu_hu_hu_mus_False|28_58 (ssRNA)
RNA: GGGAGUUCUACAGUCCGACGAUCCAGUCUGUCAUGGUAAUUCUGUUGAGUAAAUUUGACUUUUCUCAUAUAAAAAUGUCUAAUGCGAUGAAUUUGAUAAUGUUUAUGAAUAACGGUUGGAGUCUUUCGUUGAGUCUUGGAUAACAACAGAGGAUUGAGCAUCA
B4: chr11:120466956:120466957:+_ENSMUSG00000025135_ENSMUST00000093140|mus_mus|FALSE|FALSE (ssRNA)
RNA: GGGAGUUCUACAGUCCGACGAUCCAAGCAGAGGCCUCCAGCACGGCUCGGAACUGUAAUGAGUUUUACUUAUUGAAUAAAGUGUCAAUGUGAUGGGAAAACAAAACAGUCAGCAAAGCUCCUUUCAACCUUGUCCCAGCCAAACAACAGAGGAUUGAGCAUCA
B5: chr7:90019461:90019462:+_ENSMUSG00000057706_ENSMUST00000082237|mus_hu|FALSE|FALSE (ssRNA)
RNA: GGGAGUUCUACAGUCCGACGAUCCGUCACAAUUGUGUGAUUAUUAAAAUAAUACAGUGUUCUUUGCCAUAAGGCCAUACUAAAAUAAAAAGAUUUAACCCAGCUACAAAAAAGUUCACUGAACUUAAAUUAAAAUACUUGUAACAACAGAGGAUUGAGCAUCA
B6: chr15:88518400:88518401:-_ENSMUSG00000022387_ENSMUST00000109381|mus_hu|FALSE|FALSE (ssRNA)
RNA: GGGAGUUCUACAGUCCGACGAUCCCCGUCUUAUUAAAUAAGUGGUACUCUGUGUAAAGAGCAUGAUUUACAAAAUUAUUAAACAUUCAAAAGUCUUUAAGAAAAAGCUACAUAUCAAAGAAAGUGACGCCAGCAGCACGGCCUCAACAGAGGAUUGAGCAUCA
B7: chr15:88518400:88518401:-_ENSMUSG00000022387_ENSMUST00000109381|mus_mus|FALSE|FALSE (ssRNA)
RNA: GGGAGUUCUACAGUCCGACGAUCCCCGUCUUAUUAAAUAAGCGGUACUCUGUGUAAAGAGCAUGAUCUACAAAAUUAUUAAACAUUCAAAAGUCUUUAAAAAAAAAAAAAAACCCUACAGAUUAGAAUAAGUGAGGCCUCGGCCAACAGAGGAUUGAGCAUCA
B8: chr7:90019461:90019462:+_ENSMUSG00000057706_ENSMUST00000082237|mus_mus|FALSE|FALSE (ssRNA)
RNA: GGGAGUUCUACAGUCCGACGAUCCGUCACAAUCGUGUGAUUAUUAAAAUAAUACAGUGUUCUUUGCCAUAAGGCCAUACUAAAAAUAAAAAGAUUUAACCCAGCUACAAAAAAGUUCACUGAACUUAAAUUAAAAUACUUGUACAACAGAGGAUUGAGCAUCA
B9: chr6:53132721:53132722:-_ENSG00000012660_ENST00000304434|hu_hu|FALSE|FALSE (ssRNA)
RNA: GGGAGUUCUACAGUCCGACGAUCUUACCUGUUUGACCACUGCCUCAAAUGUGUGAGAUGUGAUUUUAUGAUAAGCAGUCUAUUAUUUUUAAACAAGAGGUUCUAAACACAUCUUUAGAUUCUAAGCAGAAAGAAAUUACAAGUCAACAGAGGAUUGAGCAUCA
B10: chr14:35505469:35505470:+_ENSMUSG00000041408_ENSMUST00000048263|mus_hu|motif|central (ssRNA)
RNA: GGGAGUUCUACAGUCCGACGAUCCUGUAUGGUAACAUUACAAACUGACAAGCAAGAUGGAUGUAAAACAGUGUAAUCUCGGGUCCGUCCAACUGUCCCUCUAAAACUGGUCCCACAACUUACACCCCCUUUCUUUGCCUGAUUCAACAGAGGAUUGAGCAUCA
B11: chr6:72561926:72561927:-_ENSMUSG00000056429_ENSMUST00000070524|mus_mus|motif|central (ssRNA)
RNA: GGGAGUUCUACAGUCCGACGAUCGUAAAUAAAACAUCACCAGAGGAGAGUGUCAUCAAAGUGCCGGUGCAAAACCUGAAGCGGUCCCAUCUCUGCCAGCCCAGACUUGCCACCAAACCCCAGAGGAGGUCACAGUCUUUUCAUCAACAGAGGAUUGAGCAUCA
B12: chr2:153237265:153237266:-_ENSMUSG00000061411_ENSMUST00000109784|mus_mus|mus_mus_mus_hu_False|8_58 (ssRNA)
RNA: GGGAGUUCUACAGUCCGACGAUCAAAAAAAAAAAAAAAAAAGUGUCCUUGUGCCCAAAGUCUCAGGUGCUUGGAGUGCAGCUAGAAACAGCUCUUUUGGAUCCCACCUCUUUCAAAAACAAAAUGUCCAACUGGUGGAGGCAGCAACAGAGGAUUGAGCAUCA
B13: 130210676_130211900_346_CDS_ENSG00000197958_ENST00000361436|human|control|control (ssRNA)
RNA: GGGAGUUCUACAGUCCGACGAUCAAAAGUGAUAUUCCCACUGUGUUUAAUGUUUUUCUGUUUCUUUCUGUCUCUUGGUGGUUCCUUGAGGGCUUUGAUGAUCAGGGCAGAGGCAGAAGGCACCACCUCAAUCUGGGCCUGUCUCAACAGAGGAUUGAGCAUCA
B14: 26295160_26295280_2512_CDS_ENSMUSG00000026924_ENSMUST00000091252|mouse|control|control (ssRNA)
RNA: GGGAGUUCUACAGUCCGACGAUCUCCCUUUUCUGGAUGAUGAACAACCUCUGAAGGUUUUGGUUUUACAGGAACAUAAAGUGCAGGGGCAGCAGGGGCUAGAAGGACAUUGCCACCAAAAUCUGGCAGCUCAUUUUGUGCCCACAACAGAGGAUUGAGCAUCA
B15: chr8:80553714:80553715:+_ENSG00000104435_ENST00000220876|hu_mus|FALSE|FALSE (ssRNA)
RNA: GGGAGUUCUACAGUCCGACGAUCAGCCUCCAGCUUUUUCUGAAUCUCCUCCAGAGACAGGUCUUUCUUCUUUGGAGAAGCUAGAGUUCGUGGAGCUUCUGAGAUGGGAGAUGGUGGCUUCAAGAUCAGCUCAAAAGCCUGGCCCAACAGAGGAUUGAGCAUCA
B16: chr2:153237265:153237266:-_ENSMUSG00000061411_ENSMUST00000109784|mus_mus|mus_mus_mus_hu_False|1_8 (ssRNA)
RNA: B12 RNA with C78U, A79G, G137A, A138G, G140C, C141A, A142G
B17: chr2:153237265:153237266:-_ENSMUSG00000061411_ENSMUST00000109784|mus_mus|mus_mus_mus_hu_False|8_78 (ssRNA)
RNA: B12 RNA with G66A, C78U, A79G
B18: chr2:153237265:153237266:-_ENSMUSG00000061411_ENSMUST00000109784|mus_mus|mus_mus_mus_hu_False|8_28 (ssRNA)
RNA: B12 RNA with C78U, A79G, A115G

Numbering of substitutions follows the chain as printed. Over roughly 24,000 sequences, “enrichment r” has its median near 0.99; the highest 2% begin near 3.7. Many of the other results were omitted from the sample, so the highest values are more common in it than they were.

This assay deals with T1, UNK ZnF1-3 (human, UniProt Q9C0B0 31-174).
T1 sequence: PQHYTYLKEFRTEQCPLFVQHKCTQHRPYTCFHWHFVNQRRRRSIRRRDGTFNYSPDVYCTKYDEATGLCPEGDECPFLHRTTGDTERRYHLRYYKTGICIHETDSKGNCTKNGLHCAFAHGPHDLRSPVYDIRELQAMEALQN
The assay is described as follows: nsRBNS (natural sequence RNA bind-n-seq); RBNS binding buffer (assumed for nsRBNS): 25 mM Tris pH 7.5, 150 mM KCl, 3 mM MgCl2, 0.01% Triton X-100, 500 ug/ml BSA, 20 U/ml SUPERase-In, 4 C; UNK is unkempt and MSI1 is Musashi-1; names of the RNAs are library labels; protein concentration not given here; high values mean tight binding.
Regarding B1, the binding signal stood at 0.613 enrichment R.
Take B2: the binding signal was 1.75 enrichment R.
B3 gave a binding signal of 1.2 enrichment R.
The value for B4 was 1.39 enrichment R; that for B5 was 3.55 enrichment R.
The value for B6 was 10 enrichment R.
The molecule B7 registered a binding signal of 6.27 enrichment R.
Then B8, with 3.43 enrichment R; and B9, with 1.61 enrichment R.
Then B10, with 1.1 enrichment R; and B11, with 3.38 enrichment R; and B12, with 3.36 enrichment R.
B13: the binding signal stood at 0.682 enrichment R.
Take B14: the binding signal worked out at 1.58 enrichment R.
The value for B15 was 0.56 enrichment R; that for B16 was 4.46 enrichment R; that for B17 was 4.8 enrichment R.
On to B18, for which the binding signal stood at 3.73 enrichment R.
